# Source: PubChem (National Center for Advancing Translational Sciences (NCATS))
# This is a sample that favours compounds with a hit; in the whole collection about 10% have one here.
# GLS inh: inhibitors of human glutaminase (GLS) | GLS enzymatic activity, qHTS titration | Potency, µM (series often up to 45.5 µM), most hits filed as inhibitors | hit rate 0.21% among 410,000 | AID 624170
# Target sequence (O94925 whole entry, looked up): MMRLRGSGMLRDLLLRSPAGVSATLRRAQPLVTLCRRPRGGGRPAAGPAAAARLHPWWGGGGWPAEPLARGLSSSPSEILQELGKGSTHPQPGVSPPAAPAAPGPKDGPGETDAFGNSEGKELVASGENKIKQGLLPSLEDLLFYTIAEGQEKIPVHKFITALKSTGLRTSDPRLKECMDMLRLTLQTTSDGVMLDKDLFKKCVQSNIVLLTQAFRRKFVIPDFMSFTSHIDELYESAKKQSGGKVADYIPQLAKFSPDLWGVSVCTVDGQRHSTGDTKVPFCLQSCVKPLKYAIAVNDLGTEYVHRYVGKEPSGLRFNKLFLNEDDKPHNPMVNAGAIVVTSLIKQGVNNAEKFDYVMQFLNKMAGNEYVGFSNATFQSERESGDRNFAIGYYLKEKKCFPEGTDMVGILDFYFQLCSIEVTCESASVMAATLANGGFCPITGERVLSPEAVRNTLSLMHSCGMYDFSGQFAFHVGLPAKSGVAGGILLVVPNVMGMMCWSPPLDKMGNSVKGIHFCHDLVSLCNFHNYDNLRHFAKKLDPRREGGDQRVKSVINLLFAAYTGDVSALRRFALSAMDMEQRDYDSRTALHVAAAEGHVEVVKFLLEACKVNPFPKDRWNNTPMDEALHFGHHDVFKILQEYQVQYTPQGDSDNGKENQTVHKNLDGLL
#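 hKGA in 45 mM KH2PO4 pH 8.2, 0.02% Tween-20 with pin-transferred compounds; 1 mM L-glutamine (stock) plus glutamate oxidase/HRP/Amplex Red coupling added. Fluorescence read initially and after 30 min at RT.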
# G9a block: G9a (human) methyltransferase inhibition; G9a H3K9 monomethylation, AlphaScreen, 2 h; hit rate 8.8% among 350,000; Potency, µM (doses to about 102 µM), actives largely listed as inhibitors; AID 504332; also: nearly all actives have a fitted effect of over 75% in size
#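 Compounds were preincubated with 20 nM G9a for 15 min, after which biotinylated H3K9 peptide (500 nM) and SAM (20 uM) started a 2 h room-temperature reaction. Monomethylated product was quantified by antibody-based AlphaScreen chemiluminescence.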
# HP1b binding inh: inhibitors of HP1-beta chromodomain binding to methylated histone tails; Potency, µM (titrated, usually from 114 µM), hits mostly inhibitors; AlphaScreen HP1-beta / biotin-H3K9me3 peptide binding; hit rate 0.56% among 390,000; AID 540317; also: nearly all actives have a fitted effect of over 70% in size
#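 Compound inhibition of the preformed complex between 50 nM HP1-beta and 50 nM biotinylated H3K9me3 peptide was read by AlphaScreen. Buffer was PBS pH 7.4 with 0.01% Tween-20. Incubations ran 30 min at room temperature, with 10 ug/mL donor/acceptor beads.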
# JMJD2A Tudor inh: blocks the human JMJD2A Tudor domain. AlphaScreen JMJD2A-Tudor / H3K4me3 peptide binding. Potency, µM (titrated, usually from 114 µM), hits mostly inhibitors. hit rate 4.4% among 390,000. AID 504339; also: nearly all actives have a fitted effect of over 50% in size
# BAZ2B inh: inhibitors of human BAZ2B bromodomain | Q9UIF8 | AlphaScreen BAZ2B-H3K14Ac peptide displacement | Potency, µM (highest dose often 114 µM), usual class: inhibitors | hit rate 4.4% among 360,000 | AID 504333; also: nearly all actives have a fitted effect of over 60% in size
#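 Compounds, titrated to a top concentration of 110 uM, were incubated 30 min at room temperature with preformed BAZ2B/acetyl-K14 H3 peptide complex (50 nM each). Proximity signal was measured by AlphaScreen after 20 min with beads.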
# A number is an active result; 0 = inactive; ? = inconclusive; - = no result shown; [ ] = dose if it differs, or a comment. Calls follow the shape of the dose curve; as a rule, active = well fitted curve in the direction sought with a large enough effect; inconclusive = small, poorly fitted or top-dose-only effect, or another doubt; inactive = no such curve, though single readings can be large; an effect the other way counts as inactive or inconclusive.
SMILES,GLS inh,G9a block,HP1b binding inh,JMJD2A Tudor inh,BAZ2B inh
Cc1ccc(S(=O)(=O)N2CCCC2C(=O)Nc2nc3ccccc3s2)cc1 (centres undefined),0,15.8µM,0,0,0
COCCCn1c(O)c(/C=C2\N=C(C#N)C(=Nc3ccc(C)cc3)O2)sc1=S,0,?,?,?,10µM
O=C(NNC(=S)NC(=O)c1cccs1)c1ccc(O)cc1,0,40µM,0,0,0
COc1ccc(OC)c2[nH]c(C(=O)O)cc12,0,?,0,89.1µM,0
COCCN(CCOC)Cc1cc(=O)oc2cc3c(cc12)CCC3,0,50µM,0,0,0
CCN(CC)S(=O)(=O)c1ccc(N2CCCC2)c(NC(=O)C2=COCCO2)c1,0,50µM,0,0,0
CCCCn1c(N)c(N(CCOC)C(=O)c2ccc(-c3ccc([N+](=O)[O-])cc3)o2)c(=O)[nH]c1=O,0,0[12.7 µM],0,0,?
CCOC(=O)c1c(CSc2ccccc2)n(C)c2ccc(O)cc12,0,35µM,0,0,0
COc1ccc(N2CCN(C(=O)C(C)n3c(=O)cc(C(F)(F)F)c4c(C)nn(C)c43)CC2)cc1 (centres undefined),0,10µM,?,0,35µM
CCCCN(CCCC)S(=O)(=O)c1ccc(N2CCCC2=O)c([N+](=O)[O-])c1,?,-,0,32µM,-
Cc1cc(=O)[nH]c(N/N=C/c2c(C)nn(-c3ccccc3)c2C)n1,0,25µM,0,0,0
C=CCn1c(SCC(=O)NNC(=S)Nc2ccccc2)nnc1-c1ccccc1,0,0,0,0,0
CC(C)OC(=O)c1cc2c(ccn2-c2ccc(F)cc2)n1CC(=O)N1CCN(C(=O)c2ccco2)CC1,0,-,0,0,0
CN(C)c1ccc(-c2nc3ccccc3n2C)cc1,0,?,0,0,?
O=C1Nc2cc(Cl)cnc2N2CCCC12 (centres undefined),0,8.9µM,0,0,0
COc1ccc(C(Nc2ccccn2)c2ccc3ccc(C)nc3c2O)cc1C (centres undefined),0,8.9µM,0,?,?
CCN(CC)c1ccc(NC(=O)/C=C/c2cc(Br)ccc2OC)cc1,0,0[0.0925 µM],?,4µM,8.9µM
CC(C)(C)c1csc(NC(=O)Cc2cccs2)n1,0,50µM,0,0,50µM
O=[N+]([O-])c1ccc(C(=S)N2CCCC2)cc1,0,0,0,0,?
COCCCn1c(SCC(=O)NCc2ccco2)nc2sc3c(c2c1=O)CCC3,0,50.1µM,0,0,0
NS(=O)(=O)c1ccc(CCNC(=O)COC(=O)C2COc3ccccc3O2)cc1 (centres undefined),0,-,0,0,-
CCCC[n+]1c(C)sc2ccc(C)cc21,0,0,0,0,0
COc1ccccc1/C=C/C=c1\sc2nc(=O)c(Cc3ccccc3)nn2c1=O,0,-,0,56µM,45µM
Cc1nc2ccccn2c1C(=O)NN=C1CCCC1,0,0,0,0,0
COC(=O)c1ccc2c(=O)[nH]c(CSc3nc(C)cs3)nc2c1,0,40µM,0,0,0
SMILES,GLS inh,G9a block,HP1b binding inh,JMJD2A Tudor inh,BAZ2B inh
Cc1ccc(NC(=O)C2C3C=CC4(CN(Cc5cccnc5)C(=O)C24)O3)cc1F (centres undefined),0,44.7µM,0,0,0
CCc1ccc(OCC(=O)Nc2ccc(S(=O)(=O)Nc3onc(C)c3C)cc2)cc1,0,0,0,0,0
Cc1cc(C)cc(S(=O)(=O)c2cnc3ccccc3n2)c1,?,0,?,11.2µM,0
C=CCNC(=S)NNC(=O)C(CCC(C)C)CC(C)(C)O (centres undefined),0,0,0,0,0
COc1ccc(CCNC2CCc3ccccc3C2)cc1 (centres undefined),0,0,0,0,0
CC(=O)N1CCc2cc(C(=O)CN3CCN(C(=O)c4ccco4)CC3)ccc21,0,13µM,0,0,0
O=C1CC(C(=O)Nc2ccc(C(=O)O)cc2)C(c2ccccc2)O1 (centres undefined),0,?,0,0,0
O=C(COc1ncnc2ccccc12)NC1CCS(=O)(=O)C1 (centres undefined),0,0,0,0,0
Cc1c(C)n(C)c2ccc(C(=O)NCCCN3CCN(c4ccccc4F)CC3)cc12,0,45µM,?,56µM,?
COc1cc(/C=C2/C(=N)N3N=C(CC(=O)N4CCOCC4)SC3=NC2=O)ccc1OCc1ccc(F)cc1,0,0,0,4.47µM,0
COc1ccc(OCC(=O)Nc2ccc(N3CCCCC3)cc2)cc1,0,0,0,0,0
COc1ccc(-n2c(SCc3ccccn3)nc3c(c2=O)SCC3)cc1OC,0,0,0,0,-
CN1CCN(C(=O)c2cc(Cl)ccc2Cl)CC1,0,0,0,0,0
Cn1c(=O)n(Cc2ccccc2)c(=O)c2c1nc1n2CCCN1Cc1ccccc1,0,0,0,0,0
CC(=O)N1CCc2cc(C(=O)CN3CCN(c4cccc(Cl)c4)CC3)ccc21,0,22µM,0,0,0
Nc1ccc2c(c1)Cc1cc(N)c(Cl)cc1-2,0,-,?,44.7µM,-
CC(NC(=O)c1cccs1)c1ccccc1 (centres undefined),0,-,0,0,-
COC(=O)CC1C(=O)NCCN1C(=S)NC(=O)c1ccccc1[N+](=O)[O-] (centres undefined),0,?,0,?,0
Cc1cc(C)c2sc(N3CCN(C(=O)c4ccc(N(C)C)cc4)CC3)nc2c1,0,22µM,?,40µM,20µM
Cc1ccc(/C=N/NC(=O)CSc2nc3ccccc3[nH]2)o1,0,44.7µM,0,0,?
Cc1nn(-c2ccccc2)c2c1C(c1ccccc1)C(C#N)=C(N)O2 (centres undefined),0,?,0,0[11.4 µM],?
Oc1[nH]c2ccccc2c1N=Nc1ccc(F)cc1,0,?,0,0,0
CCNC(=O)C1(C)CCN(C(=O)c2cc(C)oc2C)C1 (centres undefined),0,-,-,-,-
Cc1cccc(C)c1NC(=O)Nc1cccs1,0,50.1µM,0,0,0
Cc1ccc(Nc2ccc(C(=O)O)cc2N)cc1,?,-,0,0,0
SMILES,GLS inh,G9a block,HP1b binding inh,JMJD2A Tudor inh,BAZ2B inh
O=C(CSC1=NC(=O)C(Cc2ccccc2)C(=O)N1)Nc1ncc(Br)cc1Br (centres undefined),0,0,0,0,0
O=C(CN1C(=O)NC2(CCCCCC2)C1=O)Nc1ccc(Cl)c([N+](=O)[O-])c1,0,-,0,0,-
CC1(C)C(=O)Nc2ccccc2N1C(=O)CSc1nnc2ccccn12,0,0,0,0,0
CS(=O)(=O)c1ccc(Cl)c(NC(=O)COC(=O)CCCN2C(=O)c3cccc4cccc(c34)C2=O)c1,0,0,0,0,0
COc1ccc2[nH]c3c(NCCC4=CCCCC4)ncnc3c2c1,0,0,0,50µM,28µM
Nc1nnc(SCCOc2ccccc2)s1,0,0,0,0,0
Oc1cccc(/C=N/N=C/c2cccc(O)c2O)c1O,3.5µM,32µM,0,0,0
